Test results as given in paper PMC7862700, “An all-to-all approach to the identification of sequence-specific readers for epigenetic DNA modifications on cytosine”.

What was measured:
Test in all cases: DAPPL (digital affinity profiling via proximity ligation, sequencing); 10 mM Tris-HCl pH 7.5, 50 mM NaCl, 1 mM DTT, 4% glycerol, room temperature, 30 min; GST-TFs on glutathione beads, 16-mer random dsDNA library, 0.1% formaldehyde crosslink after washing; high values mean tight binding
Settings in all cases: protein: recombinant; tags: N-terminal GST; dsDNA, one strand shown
ERG = molecular target: T1, ERG (Homo sapiens, UniProt P11308 1-479)
T1 sequence: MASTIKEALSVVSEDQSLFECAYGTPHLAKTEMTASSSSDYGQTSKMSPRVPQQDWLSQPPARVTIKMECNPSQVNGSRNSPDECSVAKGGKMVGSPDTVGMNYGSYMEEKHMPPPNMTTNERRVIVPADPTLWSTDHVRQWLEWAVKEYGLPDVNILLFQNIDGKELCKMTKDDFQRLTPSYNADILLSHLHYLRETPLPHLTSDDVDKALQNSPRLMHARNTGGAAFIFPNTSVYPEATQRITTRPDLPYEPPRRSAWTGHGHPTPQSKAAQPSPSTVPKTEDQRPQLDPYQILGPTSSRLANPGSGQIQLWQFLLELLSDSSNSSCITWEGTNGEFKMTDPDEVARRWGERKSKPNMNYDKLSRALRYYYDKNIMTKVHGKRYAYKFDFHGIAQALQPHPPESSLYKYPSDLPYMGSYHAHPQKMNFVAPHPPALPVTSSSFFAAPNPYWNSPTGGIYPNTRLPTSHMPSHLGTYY
Procedure, shortened: (§1)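 GST fusions of human transcription factors were expressed in yeast and captured with glutathione beads. Once given DNA barcodes and pooled alongside a tag-only sample, they were incubated for 30 min at room temperature with 200 nmole of a random double-stranded 16-mer DNA library in Tris/NaCl/DTT/glycerol buffer, then washed, crosslinked (0.1% formaldehyde), proximity-ligated, PCR-amplified and sequenced on an Illumina NextSeq500. The binding signal of each hexamer is its read frequency for a factor divided by its frequency for the tag-only sample.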

SPIB = SPIB (Homo sapiens, UniProt Q01892 1-262)
Sequence of SPIB (Q01892 whole entry): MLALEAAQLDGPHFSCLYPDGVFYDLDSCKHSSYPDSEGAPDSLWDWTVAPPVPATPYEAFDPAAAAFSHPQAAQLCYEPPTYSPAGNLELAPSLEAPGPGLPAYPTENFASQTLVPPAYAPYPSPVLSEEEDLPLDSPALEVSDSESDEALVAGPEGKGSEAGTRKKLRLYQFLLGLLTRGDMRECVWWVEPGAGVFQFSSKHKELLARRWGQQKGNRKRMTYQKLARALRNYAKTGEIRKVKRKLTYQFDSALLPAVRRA
Procedure, shortened: as §1

ETV5 = ETV5 (Homo sapiens, UniProt P41161 1-510)
Sequence of ETV5 (P41161 whole entry): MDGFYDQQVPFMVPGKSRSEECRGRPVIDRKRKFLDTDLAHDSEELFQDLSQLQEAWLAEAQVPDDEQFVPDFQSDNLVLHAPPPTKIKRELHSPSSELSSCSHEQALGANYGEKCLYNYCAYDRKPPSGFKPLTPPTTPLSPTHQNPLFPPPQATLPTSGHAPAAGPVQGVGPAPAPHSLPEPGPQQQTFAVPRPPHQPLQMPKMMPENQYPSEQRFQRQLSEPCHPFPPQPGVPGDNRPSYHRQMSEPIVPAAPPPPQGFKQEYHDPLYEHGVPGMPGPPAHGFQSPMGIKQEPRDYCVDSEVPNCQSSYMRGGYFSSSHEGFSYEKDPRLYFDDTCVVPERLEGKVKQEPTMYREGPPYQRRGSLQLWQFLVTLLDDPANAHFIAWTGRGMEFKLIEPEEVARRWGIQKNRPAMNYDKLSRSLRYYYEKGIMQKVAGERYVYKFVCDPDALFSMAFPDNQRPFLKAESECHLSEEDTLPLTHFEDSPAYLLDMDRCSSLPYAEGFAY
Procedure, shortened: as §1

SPIC = molecular target: T2, SPIC (Homo sapiens, UniProt Q8N5J4 1-248)
T2 sequence: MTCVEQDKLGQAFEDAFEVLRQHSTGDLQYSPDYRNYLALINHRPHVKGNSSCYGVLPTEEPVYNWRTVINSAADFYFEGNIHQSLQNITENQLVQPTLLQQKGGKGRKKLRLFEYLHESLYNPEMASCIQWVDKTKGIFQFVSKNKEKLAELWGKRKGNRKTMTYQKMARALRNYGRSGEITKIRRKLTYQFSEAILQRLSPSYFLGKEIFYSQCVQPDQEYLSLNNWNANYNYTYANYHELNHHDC
Procedure, shortened: as §1

SPDEF = molecular target: T3, SPDEF (Homo sapiens, UniProt O95238 1-335)
T3 sequence: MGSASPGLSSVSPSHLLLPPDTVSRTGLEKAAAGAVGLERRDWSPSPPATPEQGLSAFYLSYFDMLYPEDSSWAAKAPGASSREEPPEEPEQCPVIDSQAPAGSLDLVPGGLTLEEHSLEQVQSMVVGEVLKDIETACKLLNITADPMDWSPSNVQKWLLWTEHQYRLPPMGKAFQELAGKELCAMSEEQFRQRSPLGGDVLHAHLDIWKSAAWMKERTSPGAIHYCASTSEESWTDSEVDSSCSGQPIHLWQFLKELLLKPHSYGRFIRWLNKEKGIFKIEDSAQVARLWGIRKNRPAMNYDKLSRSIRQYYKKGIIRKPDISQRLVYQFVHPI
Procedure, shortened: as §1

ETV3 = molecular target: T4, ETV3 (Homo sapiens, UniProt P41162-2 1-143)
T4 sequence: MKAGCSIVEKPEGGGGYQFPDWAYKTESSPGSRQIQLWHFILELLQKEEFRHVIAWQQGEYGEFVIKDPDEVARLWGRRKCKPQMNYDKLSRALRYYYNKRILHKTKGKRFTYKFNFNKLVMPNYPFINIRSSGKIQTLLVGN
Procedure, shortened: as §1

ELK1 = molecular target: T5, ELK1 (Homo sapiens, UniProt P19419 1-428)
T5 sequence: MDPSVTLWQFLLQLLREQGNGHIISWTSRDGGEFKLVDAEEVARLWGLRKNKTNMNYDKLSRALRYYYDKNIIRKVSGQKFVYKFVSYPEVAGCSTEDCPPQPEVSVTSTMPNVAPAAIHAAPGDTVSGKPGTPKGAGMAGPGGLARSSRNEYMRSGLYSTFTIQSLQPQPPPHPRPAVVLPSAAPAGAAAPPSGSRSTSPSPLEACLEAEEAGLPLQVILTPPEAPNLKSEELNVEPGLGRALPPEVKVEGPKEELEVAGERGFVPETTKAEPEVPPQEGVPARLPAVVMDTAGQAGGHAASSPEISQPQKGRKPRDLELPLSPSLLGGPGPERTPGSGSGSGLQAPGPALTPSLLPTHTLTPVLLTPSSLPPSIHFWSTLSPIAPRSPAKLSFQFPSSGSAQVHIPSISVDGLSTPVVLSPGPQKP
Procedure, shortened: as §1

GABPA = molecular target: T6, GABPA (Homo sapiens, UniProt Q06546 1-454)
T6 sequence: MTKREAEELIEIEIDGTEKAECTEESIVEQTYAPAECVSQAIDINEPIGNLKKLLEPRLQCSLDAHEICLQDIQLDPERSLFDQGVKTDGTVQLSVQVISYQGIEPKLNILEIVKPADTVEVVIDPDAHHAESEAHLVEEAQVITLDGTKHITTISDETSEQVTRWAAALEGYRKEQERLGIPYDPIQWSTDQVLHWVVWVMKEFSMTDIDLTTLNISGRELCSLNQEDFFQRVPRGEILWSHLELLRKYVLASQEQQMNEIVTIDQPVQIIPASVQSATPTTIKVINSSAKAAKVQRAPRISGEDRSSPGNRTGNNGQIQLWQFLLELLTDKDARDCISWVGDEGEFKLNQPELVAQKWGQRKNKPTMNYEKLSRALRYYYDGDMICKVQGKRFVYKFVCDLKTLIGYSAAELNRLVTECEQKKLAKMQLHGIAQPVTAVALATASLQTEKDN
Procedure, shortened: as §1

EHF = molecular target: T7, EHF (Homo sapiens, UniProt Q9NZC4 1-300)
T7 sequence: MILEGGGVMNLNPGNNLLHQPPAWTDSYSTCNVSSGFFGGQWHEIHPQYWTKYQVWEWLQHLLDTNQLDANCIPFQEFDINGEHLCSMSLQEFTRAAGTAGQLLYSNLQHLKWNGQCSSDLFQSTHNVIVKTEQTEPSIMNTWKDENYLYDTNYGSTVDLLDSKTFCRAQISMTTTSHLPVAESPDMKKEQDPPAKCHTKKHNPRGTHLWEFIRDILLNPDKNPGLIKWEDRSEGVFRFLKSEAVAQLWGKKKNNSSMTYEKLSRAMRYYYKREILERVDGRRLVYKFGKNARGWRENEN
Procedure, shortened: as §1

ELK3 = molecular target: T8, ELK3 (Homo sapiens, UniProt P41970 1-407)
T8 sequence: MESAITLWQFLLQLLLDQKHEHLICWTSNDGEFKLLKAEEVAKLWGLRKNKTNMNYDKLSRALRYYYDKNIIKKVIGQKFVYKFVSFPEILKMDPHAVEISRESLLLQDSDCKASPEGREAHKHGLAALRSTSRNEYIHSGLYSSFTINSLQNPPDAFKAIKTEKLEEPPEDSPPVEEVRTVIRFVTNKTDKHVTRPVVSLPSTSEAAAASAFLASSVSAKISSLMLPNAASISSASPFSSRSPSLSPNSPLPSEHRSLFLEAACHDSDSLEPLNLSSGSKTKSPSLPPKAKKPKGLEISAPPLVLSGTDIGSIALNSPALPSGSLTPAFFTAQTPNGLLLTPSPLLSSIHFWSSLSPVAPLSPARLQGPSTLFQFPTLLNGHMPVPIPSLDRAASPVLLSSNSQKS
Procedure, shortened: as §1

ELF3 = molecular target: T9, ELF3 (Homo sapiens, UniProt P78545 1-371)
T9 sequence: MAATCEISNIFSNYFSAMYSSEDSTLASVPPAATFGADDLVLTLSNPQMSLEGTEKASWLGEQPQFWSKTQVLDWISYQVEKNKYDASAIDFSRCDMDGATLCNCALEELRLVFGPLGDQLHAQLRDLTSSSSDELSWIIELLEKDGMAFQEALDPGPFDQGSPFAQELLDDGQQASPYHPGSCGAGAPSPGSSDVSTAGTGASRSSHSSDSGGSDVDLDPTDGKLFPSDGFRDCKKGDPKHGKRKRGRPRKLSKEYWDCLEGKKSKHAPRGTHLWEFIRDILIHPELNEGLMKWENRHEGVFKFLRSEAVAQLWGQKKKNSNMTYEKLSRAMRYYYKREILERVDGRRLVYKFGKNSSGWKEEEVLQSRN
Procedure, shortened: as §1

ERF = molecular target: T10, ERF (Homo sapiens, UniProt P50548 1-548)
T10 sequence: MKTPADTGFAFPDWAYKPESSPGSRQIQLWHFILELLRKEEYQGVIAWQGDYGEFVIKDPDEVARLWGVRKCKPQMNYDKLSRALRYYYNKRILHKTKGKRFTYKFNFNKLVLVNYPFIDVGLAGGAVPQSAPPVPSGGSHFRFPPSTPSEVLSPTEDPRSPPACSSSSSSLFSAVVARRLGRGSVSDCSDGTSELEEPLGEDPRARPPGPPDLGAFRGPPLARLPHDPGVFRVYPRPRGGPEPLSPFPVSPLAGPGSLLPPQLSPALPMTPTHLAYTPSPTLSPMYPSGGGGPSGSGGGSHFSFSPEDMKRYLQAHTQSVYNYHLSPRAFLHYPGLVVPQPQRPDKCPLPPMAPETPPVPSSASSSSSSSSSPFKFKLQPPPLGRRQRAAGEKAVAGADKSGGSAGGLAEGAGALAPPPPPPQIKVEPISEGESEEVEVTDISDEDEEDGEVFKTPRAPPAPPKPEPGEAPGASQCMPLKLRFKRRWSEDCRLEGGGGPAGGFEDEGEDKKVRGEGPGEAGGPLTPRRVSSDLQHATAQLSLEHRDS
Procedure, shortened: as §1

ETS2 = molecular target: T11, ETS2 (Homo sapiens, UniProt P15036 1-469)
T11 sequence: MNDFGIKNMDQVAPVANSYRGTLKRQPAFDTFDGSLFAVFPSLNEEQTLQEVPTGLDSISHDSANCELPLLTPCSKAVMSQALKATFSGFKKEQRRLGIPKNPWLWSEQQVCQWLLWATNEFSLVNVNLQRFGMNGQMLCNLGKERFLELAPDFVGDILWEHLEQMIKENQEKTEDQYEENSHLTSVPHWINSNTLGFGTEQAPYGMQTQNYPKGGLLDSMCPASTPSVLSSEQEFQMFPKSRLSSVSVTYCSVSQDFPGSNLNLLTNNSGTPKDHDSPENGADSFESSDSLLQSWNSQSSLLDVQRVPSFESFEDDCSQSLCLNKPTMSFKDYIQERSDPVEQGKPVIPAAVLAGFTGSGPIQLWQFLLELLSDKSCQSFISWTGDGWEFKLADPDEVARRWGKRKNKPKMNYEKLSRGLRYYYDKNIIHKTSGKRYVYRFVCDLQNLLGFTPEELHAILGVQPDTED
Procedure, shortened: as §1

Q: Which binding signal (ERG) does the source give for ATCCGT here?
A: 1.04 fold enrichment (6-mer frequency, TF over GST control)

Q: And the binding signal (SPIB)?
A: 1.1 fold enrichment (6-mer frequency, TF over GST control)

Q: What about the binding signal (ETV5) of the same sequence?
A: 1.05 fold enrichment (6-mer frequency, TF over GST control)

Q: And the binding signal (SPIC)?
A: 1 fold enrichment (6-mer frequency, TF over GST control)

Q: And the binding signal (SPDEF)?
A: 1.41 fold enrichment (6-mer frequency, TF over GST control)

Q: And the binding signal (ETV3)?
A: 1.04 fold enrichment (6-mer frequency, TF over GST control)

Q: With TATGAG as the sequence, how does the binding signal (ELK1) read?
A: 1.02 fold enrichment (6-mer frequency, TF over GST control)

Q: What about the binding signal (GABPA) of the same sequence?
A: 1.03 fold enrichment (6-mer frequency, TF over GST control)

Q: And the binding signal (EHF)?
A: 1.04 fold enrichment (6-mer frequency, TF over GST control)

Q: What about the binding signal (ELK3) of the same sequence?
A: 1.02 fold enrichment (6-mer frequency, TF over GST control)

Q: And the binding signal (ETV5)?
A: 1.02 fold enrichment (6-mer frequency, TF over GST control)

Q: What about the binding signal (SPIC) of the same sequence?
A: 1.16 fold enrichment (6-mer frequency, TF over GST control)

Q: And the binding signal (ELF3)?
A: 1.08 fold enrichment (6-mer frequency, TF over GST control)

Q: What about the binding signal (ERF) of the same sequence?
A: 1.1 fold enrichment (6-mer frequency, TF over GST control)

Q: And the binding signal (ETS2)?
A: 1 fold enrichment (6-mer frequency, TF over GST control)

Q: What about the binding signal (SPDEF) of the same sequence?
A: 1.01 fold enrichment (6-mer frequency, TF over GST control)

Q: And the binding signal (ETV3)?
A: 1.09 fold enrichment (6-mer frequency, TF over GST control)
